Source: PubChem (Sanford-Burnham Center for Chemical Genomics)
TWEAK Fn14 block – inhibitors of TWEAK-Fn14 signaling, primary screen, luciferase reporter cells, uHTS; inhibition, % at 10 µM; TWEAK-stimulated Fn14 reporter cells, luciferase luminescence, 8 h; 360,000 compounds, 2% hits; in the data active = inhibition above about 50%
Peg3 prom inh – Peg3 promoter-driven luciferase inhibitors, primary screen, cell-based, HeLa, luciferase luminescence | HeLa PEG-Prom luciferase reporter, overnight | 360,000 compounds, 1.7% hits | AID 588405, 2011 | inhibition, % at 20 µM;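 active = inhibition of at least 50% at 20 µM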
CF NFkB inh – inhibitors of PAF-induced NF-kB signaling, primary screen, cell-based, GFP fluorescence, uHTS. KKLEB NF-kB-GFP reporter, GFP fluorescence overnight. inhibition, % at 5 µM. 360,000 compounds, 0.86% hits. AID 588850, 2011;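 active = at least 50% inhibition at 5 µM, scaled per plate between neutral and stimulator controls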;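 note: PAF is a Pseudomonas aeruginosa culture filtrate used as stimulus; plate controls were PAF-stimulated DMSO wells for no effect and unstimulated DMSO wells for full effect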
HIF-2a block – HIF-2a reporter inhibitors, primary screen, luminescence, 786-0 RCC cells | 786-0 RCC cells HIF-2a reporter, luciferase luminescence, overnight | inhibition, % at 18.8 µM | 360,000 compounds, 0.72% hits | AID 624352, 2012;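 active = inhibition of the luminescence signal of 40% or more relative to plate controls, in a single-dose primary screen at 18.75 µM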
TROY NFkB inh – inhibitors of TROY-driven NF-kB signaling, primary screen, Q293 LMP1-TROYcd cells, NF-kB luciferase, uHTS; Q293 LMP1-TROYcd NF-kB luciferase reporter, 4 h; inhibition, % at 10 µM; 360,000 compounds, 0.98% hits;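 active = compounds whose plate-normalised and pattern-corrected inhibition of the luciferase reporter signal at the single screening dose is 50% or more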
KKLEB tox – cytotoxicity in KKLEB CF airway cells, primary screen, cytotoxicity control for CF NF-kB inhibitor project, cell-based, uHTS, fluorescence assay plates | KKLEB CF airway cells viability, ATPlite luminescence, overnight; stronger effect = lower value; cells stimulated with P. aeruginosa culture filtrate | activity change (cytotoxicity), % at 5 µM | 360,000 compounds, 0.36% hits | AID 602141, 2011;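 active = corrected activity change at or below -50% at 5 µM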
Numbers without * were called inactive. An excerpt weighted towards active compounds, which were near 3.9% of everything screened.

SMILES | TWEAK Fn14 block | Peg3 prom inh | CF NFkB inh | HIF-2a block | TROY NFkB inh | KKLEB tox
O=[N+]([O-])c1cccc(S(=O)(=O)NCCc2cn3ccccc3n2)c1 | 17 | 6 | 5 | 12 | 7 | 1
Cc1onc(-c2ccccc2Cl)c1C(=O)Nc1nc2c(s1)CCCC2 | -13 | -106 | -12 | -198 | 52* | 1
COc1ccc2cc3cc(C(=O)NC4CC4)sc3nc2c1 | 67* | -14 | -24 | -30 | 27 | -29
COc1ccc(C(=O)CC(Nc2ccc([N+](=O)[O-])cc2)c2ccc(Cl)cc2)cc1 (configuration not stated) | 53* | 25 | 4 | -39 | 11 | -16
CCN(CC)c1ccc(/C=N/NC(=O)c2c(-c3ccccc3)noc2C)cc1 | 18 | 14 | -9 | 1 | 53* | -2
Nc1cccc(C(=O)OCC(=O)Nc2cccc3c2C(=O)c2ccccc2C3=O)c1 | -42 | 26 | -93 | -21 | -15 | 15
O=S1(=O)CC(c2ccccc2)=NN=C(c2ccccc2)C1 | 89* | -257 | -31 | -151 | 38 | -41
CCCC(C)C(=O)Nc1ccc2c(c1)OCCO2 (configuration not stated) | 53* | -44 | -9 | -12 | 37 | 4
CCOC(=O)c1ccc(-c2ccc(/C=C(\C#N)C(=O)NCc3cccs3)o2)cc1 | -121 | 72* | 2 | 5 | -4 | 4
COc1ccc(Br)cc1/C=C/C(=O)Nc1ccc2ccccc2c1 | -13 | -62 | -31 | -90 | -48 | 18
O=C(O)CC(NC(=O)c1cccc(F)c1)c1ccc(OC2CCCC2)cc1 (configuration not stated) | 12 | 1 | 4 | 14 | 3 | -4
Oc1ccc(O)c(Cc2nc3ccccc3s2)c1 | 35 | 1 | 46 | 13 | 63* | -9
CC(C)(C)c1ccc(/C=C2\SC(=O)N(CCNC(=O)c3cccc(S(=O)(=O)N4CCOCC4)c3)C2=O)cc1 | 93* | 17 | -3 | 9 | 84* | -22
COc1ccc(NC(=S)N2CCC(N(C)CCN3CCOCC3)CC2)cc1 | 8 | -189 | -17 | -4 | 12 | -35
Oc1ccc(N=Nc2cccc(Cl)c2)cc1C=Nc1ccc(N2CCOCC2)cc1 | 46 | -19 | 68* | -11 | 2 | -10
CCCn1nc(C(=O)Nc2ccc3nc(N4CCOCC4)sc3c2)ccc1=O | 25 | 14 | 18 | -4 | 53* | -1
Cc1ccc(Nc2nc(CSc3nnc(-c4ccncc4)n3C)cs2)cc1 | 53* | -94 | -1 | -108 | 41 | -32
CC(C)C(=O)Nc1ccc(-c2nc3ncccc3o2)cc1 | 46 | -123 | -32 | -146 | 19 | -9
O=C(Nc1cccc(O)c1)C(=O)Nc1ccccn1 | 76* | -72 | -14 | -53 | 39 | 0
CCN1CCN(c2ncnc3scc(-c4ccc(OC)cc4)c23)CC1 | 91* | -2 | 5 | 16 | 10 | 0
CCOC(=O)/C(C#N)=C/c1cccc(C)c1 | 15 | 73* | -6 | 11 | -2 | -6
COc1cc(O)cc(O)c1C(=O)/C=C/c1ccccc1 | 78* | 24 | 52* | 26 | 4 | -12
COc1cc2oc(=O)ccc2cc1-c1c(OC)ccc2ccc(=O)oc12 | 0 | 20 | -14 | 2 | -2 | 12
CCOC(=O)c1cccc(NS(=O)(=O)c2c(C)[nH]c(=O)[nH]c2=O)c1 | -10 | 13 | 4 | 10 | -4 | 10
Cc1ccc(/C=C2\SC(=S)N(CCCC(=O)Nc3nccs3)C2=O)cc1 | -37 | -15 | 3 | 48* | -25 | -4
CC(C)(C)S(=O)N1Cc2cc(C(=O)Nc3ccc(-c4ccccc4)cc3)nc(-c3cccc(-c4cc5ccccc5o4)c3)c2[C@@H]1CCO (some centres not stated) | -16 | 93* | 17 | 2 | -5 | -14
O=C(C1CCN(S(=O)(=O)N2CCC3(CC2)OCCO3)CC1)N1CCCCC1 | -1 | -2 | -8 | 16 | -3 | 6
